# Assay outcomes: PubChem BioAssay, National Center for Advancing Translational Sciences (NCATS)
# Only some compounds are listed: those with a hit (about 5.3% of all), similar ones and a draw of the others.
# FMDV inh: foot and mouth disease virus antiviral activity; FMDV antiviral cell-based qHTS; Potency, µM (titrated, usually from 57.9 µM), for the others: at the highest dose activity change, negative = inhibition, most hits filed as inhibitors; AID 1159524; 410,000 compounds, 1.2% hits; calls by dose curve; tested in HEK293T cells; further: read-out not given here; nearly all actives have a fitted effect of over 45% in size
# MARV entry inh: inhibitors of Marburg virus binding or cell entry; Marburg virus pseudotyped entry inhibition, cell reporter; Potency, µM (series often up to 37.8 µM), for inactives: at the top dose activity change, negative = inhibition, most hits filed as inhibitors; 300,000 compounds, 1.8% hits; calls by dose curve; tested in HEK293 cells
# HCV inh: blocks hepatitis C virus. Huh7.5.1 HCVcc-Cre infection, luciferase reporter, 44 h. Potency, µM (doses to about 41.8 µM), without a hit: top-dose activity change, negative = inhibition, actives largely listed as inhibitors. 340,000 compounds, 3.4% hits; active means well fitted inhibition curve with a large enough effect; inconclusive means small, poorly fitted or top-dose-only effect, or another doubt; inactive means no such curve, though single readings can be large or run the other way
#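 1,000 cells/well; 4 h culture; + compound; + HCVcc-Cre (~0.5 moi); 44 h; luciferase substrate, RT 15 min; read 15 sec.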
# Vaccinia Venus: inhibitors of vaccinia virus (Venus reporter) | Vaccinia virus Venus reporter expression, fluorescence | AID 720580 | 330,000 compounds, 0.46% hits | Potency, µM (doses to about 36.5 µM), inactives show at the top dose activity change, negative = inhibition, actives largely listed as inhibitors; calls by dose curve; tested in A549 cells; further: nearly all actives have a fitted effect of over 30% in size
# Lassa entry inh: blocks Lassa virus binding to or entry into cells. Lassa virus pseudotype entry inhibition, cell reporter. Potency, µM (series often up to 37.9 µM), for inactives: top-dose activity change, negative = inhibition, actives largely listed as inhibitors. AID 540256. 300,000 compounds, 1.2% hits; calls by dose curve; tested in HEK293 cells; further: nearly all actives have a fitted effect of over 50% in size
# VACV mCherry inh: inhibitors of vaccinia virus infection (mCherry reporter signal). Vaccinia virus mCherry reporter infection, fluorescence. AID 720579. Potency, µM (titrated, usually from 36.5 µM), for inactives: at the highest dose activity change, negative = inhibition, usual class: inhibitors. 310,000 compounds, 0.63% hits; calls by dose curve; tested in A549 cells; further: nearly all actives have a fitted effect of over 35% in size
# Starred values were filed as active, the others as inactive; i = inactive; ? = inconclusive; nt = not tested or not shown; ! = not confirmed by another sample; [ ] = remark or other dose. On the % scale 0 is the no-effect control and ±100 the full control effect; potency means the concentration at half of the fitted maximal effect.
SMILES,FMDV inh,MARV entry inh,HCV inh,Vaccinia Venus,Lassa entry inh,VACV mCherry inh
CCCS(=O)(=O)c1c(S(=O)(=O)CCC)c2cc(-c3ccncc3)ccn2c1C(=O)OC,23%,5.6µM*,-28%,-12%,0%,-13%
CN(C)CCN(C(=O)c1ccc2c(c1)OCCO2)c1nc2ccc(Cl)cc2s1,17%,-3%[46.1 µM],?,-9%,7%,-11%
COCC(=O)n1nc(NCc2ccc(OC)cc2)nc1NCc1ccc(OC)cc1,-13%,?,11%,-13%,6%,-20%
O=S(=O)(NCc1cn2ccsc2n1)c1ccc(Oc2ccccc2)cc1,?,?,7.9µM*,?,-29%,nt
Cc1ccc(S(=O)(=O)N[C@H](C(=O)N2CCC3(O)CCCCC3C2)c2ccccc2)cc1 (some centres undefined),-10%,-17%,1%,-19%,-29%,nt
CCOc1ccc(N(CC)S(=O)(=O)c2cc(Br)cc3c2N(C(C)=O)C(C)C3)cc1 (centres undefined),11µM*,?,nt,-22%,?,?
CC(C)(C)NC(=O)N1CCN(c2nc3ccc(Cl)cc3s2)CC1,-6%,?,13µM*,-13%,13%[46.1 µM],-9%
COc1ccc(Cn2c(SCC(=O)NCc3ccc(Cl)cc3)nc3ccsc3c2=O)cc1,-14%,nt,nt,-8%,10%[46.1 µM],-13%
CC(C)CCN(C(=S)Nc1cccc(F)c1)C1CCN(C(C)C)CC1,-21%,?,11µM*,-22%,?,-22%
CCc1cc(C(=O)OC)c(NC(=O)CSc2nccn2C)s1,0%,1%,10µM*,-27%,-6%,-14%
O=C1C(Cl)=C(Nc2ccccc2)C(=O)c2ccccc21,40µM*,?,?,-1%,?,i
C[C@H](C[C@H](O)[C@H]1OC1(C)C)C1=C2C[C@H](O)C3[C@@]4(C)CCC(=O)C(C)(C)C4CC[C@]3(C)[C@@]2(C)CC1 (some centres undefined),?,nt,?,?,nt,-7%
Oc1c(C(Nc2nccs2)c2ccc(C(F)(F)F)cc2)ccc2cccnc12 (centres undefined),?,4.5µM*,?,?,?,7.1µM*
COc1ccc2oc(-c3ccc(C)c(NC(=O)c4ccc(-c5ccccc5[N+](=O)[O-])o4)c3)nc2c1,5%,2%[46.1 µM],nt,?,-2%[46.1 µM],-27%
Cc1ccccc1C(=O)Nc1ccc(OCc2cc(=O)n3cccc(C)c3n2)cc1,-17%,nt,nt,-7%,-15%[46.1 µM],-10%
CCOC(=O)N1CCc2c(sc3c2c(=O)n(CCc2ccccc2)c(=O)n3Cc2cc(C)ccc2C)C1,-7%,-15%[46.1 µM],nt,-14%,20%[46.1 µM],-11%
O=C(Nc1ccc(N2CCOCC2)cc1)c1cccc(S(=O)(=O)N2CCCCC2)c1,?,7%,10µM*!,-15%,11%,-21%
COc1ccc(-c2cc(=O)c3cc(OC)ccc3o2)cc1,34%,nt,3%,-4%,nt,-1%
O=C(COC(=O)c1c2c(nc3ccccc13)CCN(Cc1ccccc1)C2)Nc1c(F)cccc1F,-15%,?,?,-18%,?,?
CCn1c(SCC(=O)N/N=C/c2ccc(C)o2)nnc1-c1ccc(C(C)(C)C)cc1,32µM*,-21%,?,-18%,?,-19%
Cc1ccccc1C(=O)N(Cc1ccc(N(C)C)cc1)Cc1ccco1,-7%,-5%[46.1 µM],nt,-8%,-8%[46.1 µM],-15%
O=C(NCc1cccs1)c1ccc2ccccc2n1,29%,5%,-7%,-8%,6.5µM*,-21%
COc1cc(OC)c(-c2nc3ccccc3s2)cc1OC,-18%,nt,11µM*,nt,nt,nt
Cc1ccc(C(C)(C)C)c(SCC(=O)Nc2nnc(C)s2)c1,-12%,7.1µM*,?,-10%,7.1µM*,-11%
CCC(=O)Nc1nn(C)c2nc3c(C)cccc3cc12,12%,-16%,10µM*,-20%,-2%,nt
SMILES,FMDV inh,MARV entry inh,HCV inh,Vaccinia Venus,Lassa entry inh,VACV mCherry inh
O=C(Cc1ccccc1)Nc1nnc2n1CCS2,0%,nt,nt,9%,-20%[46.1 µM],1%
Cc1cccc(NC(=O)N2CC=C(c3c[nH]c4ccccc34)CC2)c1C,-4%,nt,nt,-4%,24%[46.1 µM],-16%
N#Cc1c(NC(=O)C(=O)NCCCN2CCOCC2)sc2c1CCC2,-19%,nt,5%,nt,nt,nt
CCn1c(-c2cccc(OC)c2)nc2cc(NC(C)=O)cc(C(=O)N3CCC[C@H]3C(=O)OC)c21,-6%,nt,nt,0%,nt,-8%
CC(C)n1cc(CN2CCCC(C(=O)Nc3cccc(-c4cc5ccccc5[nH]4)c3)C2)cn1 (centres undefined),?,?,11µM*,?,7.1µM*,11µM*
Nc1nc2ccccc2n1/N=C/c1cccnc1,13%,0%,31%,-11%,?,-1%
CC(=O)Nc1ccc(S(=O)(=O)N(c2cccnc2)S(=O)(=O)c2ccc(NC(C)=O)cc2)cc1,-9%,?,?,nt,0.82µM*,nt
O=C(NCc1nc2ccccc2[nH]1)c1ccc(Cl)c(S(=O)(=O)N2CCCC2)c1,28%,-4%,0%,?,-19%,-8%[1.46 µM]
Cc1oc(-c2ccc(Cl)cc2)nc1CS(=O)CC(=O)NCCCN(C)C1CCCCC1 (centres undefined),?,?,10µM*,nt,10%,nt
COc1ccc(OC)c2sc(NC(=O)c3ccc(Br)s3)nc12,-12%,nt,3%,11µM*,nt,?
O=[N+]([O-])c1ccc(-c2nc(-c3cccs3)c(-c3cccs3)[nH]2)cc1,25µM*,?,?,?,?,11µM*
CCNc1c(NC(=O)c2ccccc2OCC)c(=O)oc2ccccc12,-2%,5%[46.1 µM],nt,0%,-11%[46.1 µM],-4%
COc1ccc(C(=O)NCC2Cc3cccc(-c4ccc(S(C)(=O)=O)cc4)c3O2)c(OC)n1 (centres undefined),-15%,nt,nt,-1%,nt,-8%
Cc1sc2ncn(CCn3cnc4sc(C)c(C)c4c3=O)c(=O)c2c1C,20µM*,?,?,-15%,-15%,nt
Cc1nn(CC(=O)N2CCN(c3ccccc3)CC2)c(=O)c2cc3sccc3n12,-9%,-15%[46.1 µM],nt,0%,nt,-6%
COc1ccc(N2CCN(C(=O)Oc3ccc([N+](=O)[O-])cc3)CC2)cc1,?,nt,nt,-3%,nt,i
CC(C)n1c2ccccc2c2nc3ccccc3nc21,-28%,?,13µM*,-11%,2%,-2%
Cc1ccc(/C=C/C(=O)NC(=S)Nc2ccccc2C(=O)NC2CCCCC2)cc1,nt,?,-20%,0%,?,-2%
Cc1ccc2c(c1)c(N=O)c(O)n2Cc1ccc(Cl)cc1,-7%,3%[46.1 µM],-6%,-22%,?,-16%
Cc1cc(C)nc(N/N=C/c2cccc(Cl)c2)n1,31%,?,-5%,nt,2%,nt
CCn1c(CN2CCC(C)CC2)nc2cc(NC(=O)c3cccc([N+](=O)[O-])c3)ccc21,?,?,nt,-23%,3%[46.1 µM],-26%
COc1cccc(/C=N/NC(=O)C(=O)N2CCCCCC2)c1O,38%,?,16%,-27%,?,13µM*
CCCCCOc1ccc(Br)cc1CSC(=N)N,16µM*,nt,7.9µM*,11µM*,nt,?
Cc1ccc(C(=O)N2CCC(c3c[nH]c4ccccc34)(c3c[nH]c4ccccc34)CC2)cc1,?,?,nt,-11%,?,-21%
CCCCC[n+]1ccn(C2=C([O-])c3ccccc3C(=O)/C2=N\S(=O)(=O)c2ccc(Br)cc2)c1,-6%,nt,?,nt,nt,nt
COc1ccccc1C(=O)Nc1nc(-c2ccc(S(=O)(=O)N3CCOCC3)cc2)cs1,3.2µM*,7.3µM*,3.5µM*,nt,3.7µM*,nt
C=CCc1ccccc1OCC(CN1CCCCC1)OC(C)=O (centres undefined),-5%,2%,-9%,-13%,16%,-14%
